Measured values reported in the supplement of paper PMC4709259.
Where a name gives a salt, the structure may show the parent alone. ± gives the standard deviation.

Key:
[1] = system: Jurkat; assay: mean cell size (FSC-A) relative to DMSO control (fraction of control); higher = larger cells; conditions: 48 h
Summary of the method: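 Jurkat cells at 600 cells/µl were incubated for 1 h and then treated for 48h with the Enzo Screen-Well FDA Approved Drug Library v2.0 at 25µM, with DMSO at 0.9% (v/v) final. Compounds that reduced counts below 20% of controls were retested in 10-fold dilutions down to 25nM. Cell count and mean cell size, taken as forward scatter area, were measured by flow cytometry relative to solvent-only controls. Each plate carried 6-12 controls, and values are means of 3 biological replicates.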

[2] = system: Jurkat; assay: cell count relative to DMSO control (fraction of control); higher = more cells (less growth inhibition); conditions: 48 h

| Structure (SMILES) | mean cell size [1] | cell count [2] |
| --- | --- | --- |
| Clc1ccc(COC(Cn2ccnc2)c2ccc(Cl)cc2Cl)c(Cl)c1 (stereo not given) [Miconazole] (concentration: 25 µM) | 0.976 ± 0.04 | 0.586 ± 0.11 |
| Cc1cnc(NC(=O)C2=C(O)c3ccccc3S(=O)(=O)N2C)s1 [Meloxicam] (concentration: 25 µM) | 0.9071 ± 0.0086 | 0.808 ± 0.066 |
| COc1ccc(-c2ccc3cc(C(=O)O)ccc3c2)cc1C12CC3CC(CC(C3)C1)C2 [Adapalene] (concentration: 2.5 µM) | 1.1 ± 0.1 | 0.269 ± 0.081 |
| O=S(=O)(O)CCS [Mesna] (concentration: 25 µM) | 1.06 ± 0.026 | 0.769 ± 0.16 |
| CN1CC(=O)N2[C@H](c3ccc4c(c3)OCO4)c3[nH]c4ccccc4c3C[C@@H]2C1=O [Tadalafil] (concentration: 25 µM) | 0.922 ± 0.05 | 0.413 ± 0.12 |
| C=C1/C(=C\C=C2/CCC[C@]3(C)[C@@H]([C@H](C)/C=C/[C@@H](O)C4CC4)CC[C@@H]23)C[C@@H](O)C[C@@H]1O [Calcipotriene] (concentration: 25 µM) | 0.933 ± 0.064 | 0.654 ± 0.08 |
| CCC[C@@H]1C[C@@H](C(=O)N[C@@H]([C@H]2O[C@H](SC)[C@H](O)[C@@H](O)[C@H]2O)[C@@H](C)O)N(C)C1 [Lincomycin·HCl] (concentration: 25 µM) | 1.1 ± 0.045 | 0.754 ± 0.11 |
| CC(=O)OCC[N+](C)(C)C [Acetylcholine Chloride] (concentration: 25 µM) | 0.999 ± 0.056 | 0.68 ± 0.19 |
| C=C[C@H]1CN2CC[C@H]1C[C@H]2[C@H](O)c1ccnc2ccc(OC)cc12 [Quinine·HCl·H2O] (concentration: 25 µM) | 1.06 ± 0.055 | 0.637 ± 0.18 |
| CC(C(=O)O)c1cccc(C(=O)c2ccccc2)c1 (stereo not given) [Ketoprofen] (concentration: 25 µM) | 0.929 ± 0.0063 | 0.722 ± 0.029 |
| CC(C)C[C@H](NC(=O)[C@@H](Cc1c[nH]c2ccccc12)NC(=O)[C@H](Cc1ccc(O)cc1)NC(=O)[C@H](CO)NC(=O)[C@H](Cc1c[nH]c2ccccc12)NC(=O)[C@H](Cc1cnc[nH]1)NC(=O)[C@@H]1CCC(=O)N1)C(=O)N[C@@H](CCCN=C(N)N)C(=O)N1CCC[C@H]1C(=O)NCC(N)=O [Triptorelin Acetate] (concentration: 25 µM) | 0.997 ± 0.014 | 0.458 ± 0.081 |
| Cc1ccccc1N1C(=O)c2cc(S(N)(=O)=O)c(Cl)cc2NC1C (stereo not given) [Metolazone] (concentration: 25 µM) | 0.997 ± 0.03 | 0.918 ± 0.095 |
| CC(C)c1c(C(=O)Nc2ccccc2)c(-c2ccccc2)c(-c2ccc(F)cc2)n1CC[C@@H](O)C[C@@H](O)CC(=O)O [Atorvastatin Calcium] (concentration: 25 µM) | 1.05 ± 0.028 | 0.552 ± 0.07 |
| CCN(CCO)CCCC(C)Nc1ccnc2cc(Cl)ccc12 (stereo not given) [Hydroxychloroquine Sulfate] (concentration: 25 µM) | 0.948 ± 0.013 | 1.03 ± 0.11 |
| CC1COc2c(N3CCN(C)CC3)c(F)cc3c(=O)c(C(=O)O)cn1c23 (stereo not given) [Ofloxacin] (concentration: 25 µM) | 0.928 ± 0.011 | 0.989 ± 0.073 |
| CC(=O)c1ccc(S(=O)(=O)NC(=O)NC2CCCCC2)cc1 [Acetohexamide] (concentration: 25 µM) | 1.02 ± 0.063 | 0.723 ± 0.068 |
| O=C(O)P(=O)(O)O [Foscarnet·Na (Sodium Phosphonoformate Tribasic Hexahydrate)] (concentration: 25 µM) | 0.936 ± 0.065 | 0.59 ± 0.027 |
| C[C@H]1c2cccc(O)c2C(O)=C2C(=O)[C@]3(O)C(O)=C(C(N)=O)C(=O)[C@@H](N(C)C)[C@@H]3[C@@H](O)[C@@H]21 [Doxycycline Monohydrate] (concentration: 25 µM) | 0.861 ± 0.021 | 0.266 ± 0.051 |
| NC[C@H]1O[C@H](O[C@H]2[C@H](O)[C@@H](O[C@H]3O[C@H](CO)[C@@H](O)[C@H](N)[C@H]3O)[C@H](N)C[C@@H]2N)[C@H](O)[C@@H](O)[C@@H]1O [Kanamycin Sulfate] (concentration: 25 µM) | 0.919 ± 0.013 | 1.06 ± 0.08 |
| CN(C)CCC=C1c2ccccc2COc2ccccc21 [Doxepin·HCl] (concentration: 25 µM) | 0.978 ± 0.049 | 0.988 ± 0.13 |
| CCNC(=O)CCC/C=C\C[C@@H]1[C@@H](/C=C/[C@@H](O)CCc2ccccc2)[C@H](O)C[C@@H]1O [Bimatoprost] (concentration: 25 µM) | 0.87 ± 0.025 | 0.307 ± 0.091 |
| CN(CCOc1ccc(NS(C)(=O)=O)cc1)CCc1ccc(NS(C)(=O)=O)cc1 [Dofetilide] (concentration: 25 µM) | 0.962 ± 0.015 | 0.872 ± 0.084 |
| CCOc1cc(CC(=O)N[C@@H](CC(C)C)c2ccccc2N2CCCCC2)ccc1C(=O)O [Repaglinide] (concentration: 25 µM) | 1.03 ± 0.022 | 0.728 ± 0.063 |
| S=P(N1CC1)(N1CC1)N1CC1 [Thiotepa] (concentration: 2.5 µM) | 1.248 ± 0.012 | 0.583 ± 0.059 |
| CCCCC1=NC2(CCCC2)C(=O)N1Cc1ccc(-c2ccccc2-c2nnn[nH]2)cc1 [Irbesartan] (concentration: 25 µM) | 0.959 ± 0.06 | 0.401 ± 0.013 |

| Structure (SMILES) | mean cell size [1] | cell count [2] |
| --- | --- | --- |
| Cc1ccc(S(=O)(=O)NC(=O)NN2CCCCCC2)cc1 [Tolazamide] (concentration: 25 µM) | 1.03 ± 0.053 | 0.657 ± 0.12 |
| CC(N)C12CC3CC(CC(C3)C1)C2 (stereo not given) [Rimantadine·HCl] (concentration: 25 µM) | 1.02 ± 0.055 | 0.697 ± 0.067 |
| O=C(NCC1CCCCN1)c1cc(OCC(F)(F)F)ccc1OCC(F)(F)F (stereo not given) [Flecainide Acetate] (concentration: 25 µM) | 0.97 ± 0.014 | 0.725 ± 0.033 |
| CC1=C(C(=O)O)N2C(=O)[C@@H](NC(=O)[C@H](N)c3ccc(O)cc3)[C@H]2SC1 [Cefadroxil] (concentration: 25 µM) | 0.937 ± 0.014 | 0.895 ± 0.079 |
| COc1cc([C@@H]2c3cc4c(cc3[C@@H](O[C@@H]3O[C@@H]5CO[C@@H](C)O[C@H]5[C@H](O)[C@H]3O)[C@H]3COC(=O)[C@H]23)OCO4)cc(OC)c1O [Etoposide] (concentration: 250 nM) | 1.25 ± 0.076 | 0.243 ± 0.051 |
| CCc1nc(N)nc(N)c1-c1ccc(Cl)cc1 [Pyrimethamine] (concentration: 25 µM) | 0.959 ± 0.018 | 0.2 ± 0.033 |
| CO/N=C(\C(=O)N[C@@H]1C(=O)N2C(C(=O)O)=C(CSc3nc(=O)c(=O)[nH]n3C)CS[C@H]12)c1csc(N)n1 [Ceftriaxone·Na] (concentration: 25 µM) | 0.969 ± 0.028 | 1.06 ± 0.073 |
| CC(C)Cc1ccc(C(C)C(=O)O)cc1 (stereo not given) [Ibuprofen] (concentration: 25 µM) | 0.955 ± 0.011 | 0.765 ± 0.077 |
| CCOC(=O)C1=C(COCCN)NC(C)=C(C(=O)OC)C1c1ccccc1Cl (stereo not given) [Amlodipine] (concentration: 25 µM) | 1.06 ± 0.053 | 0.268 ± 0.055 |
| CC(C(=O)O)c1cccc(Oc2ccccc2)c1 (stereo not given) [Fenoprofen Calcium] (concentration: 25 µM) | 0.901 ± 0.05 | 0.314 ± 0.15 |
| Clc1ccc(C(c2ccccc2Cl)C(Cl)Cl)cc1 (stereo not given) [Mitotane] (concentration: 25 µM) | 1 ± 0.02 | 0.866 ± 0.14 |
| c1cnc2cc3c(cc2n1)[C@@H]1CNC[C@H]3C1 [Varenicline Tartrate] (concentration: 25 µM) | 1.02 ± 0.038 | 1.01 ± 0.062 |
| N=C(N)NCCCC[C@@H]1NC(=O)CCSSC[C@@H](C(N)=O)NC(=O)[C@@H]2CCCN2C(=O)[C@H](Cc2c[nH]c3ccccc23)NC(=O)[C@H](CC(=O)O)NC(=O)CNC1=O [Eptifibatide] (concentration: 25 µM) | 0.988 ± 0.031 | 0.933 ± 0.11 |
| Cc1c(-c2ccccc2)oc2c(C(=O)OCCN3CCCCC3)cccc2c1=O [Flavoxate·HCl] (concentration: 25 µM) | 1.01 ± 0.057 | 1.01 ± 0.062 |
| Nc1nc(O)c2ncn(CCC(CO)CO)c2n1 [Penciclovir] (concentration: 25 µM) | 0.95 ± 0.021 | 0.993 ± 0.053 |
| CNCC[C@H](Oc1cccc2ccccc12)c1cccs1 [Duloxetine·HCl] (concentration: 25 µM) | 1.02 ± 0.069 | 0.353 ± 0.073 |
| CC(=O)Oc1ccc(C(c2ccc(OC(C)=O)cc2)c2ccccn2)cc1 [Bisacodyl] (concentration: 25 µM) | 0.915 ± 0.013 | 0.813 ± 0.09 |
| CC(=O)Oc1cc2c(s1)CCN(C(C(=O)C1CC1)c1ccccc1F)C2 (stereo not given) [Prasugrel] (concentration: 25 µM) | 1.06 ± 0.023 | 0.831 ± 0.14 |
| C=CC(N)CCC(=O)O (stereo not given) [Vigabatrin] (concentration: 25 µM) | 1.002 ± 0.0073 | 0.829 ± 0.075 |
| CN[C@@H]1[C@H](O[C@H]2[C@H](O[C@H]3[C@H](O)[C@@H](O)[C@H](N=C(N)N)[C@@H](O)[C@@H]3N=C(N)N)O[C@@H](C)[C@]2(O)C=O)O[C@@H](CO)[C@H](O)[C@H]1O [Streptomycin Sulfate] (concentration: 25 µM) | 0.996 ± 0.028 | 0.791 ± 0.011 |
| Nc1nc(Cl)nc2c1ncn2[C@H]1C[C@H](O)[C@@H](CO)O1 [Cladribine] (concentration: 250 nM) | 1.17 ± 0.034 | 0.268 ± 0.024 |
| C=CC1=C(C(=O)O)N2C(=O)[C@@H](NC(=O)/C(=N\OCC(=O)O)c3csc(N)n3)[C@H]2SC1 [Cefixime] (concentration: 25 µM) | 0.977 ± 0.018 | 0.846 ± 0.069 |
| C[C@]12CCC3=C4CCC(=O)C=C4CC[C@H]3[C@@H]1CC[C@@]2(O)CC#N [Dienogest] (concentration: 25 µM) | 0.963 ± 0.035 | 0.827 ± 0.15 |
| CCN(CC)CC#CCOC(=O)C(O)(c1ccccc1)C1CCCCC1 (stereo not given) [Oxybutynin Chloride] (concentration: 25 µM) | 0.904 ± 0.022 | 0.895 ± 0.049 |
| CCc1cc(C(N)=S)ccn1 [Ethionamide] (concentration: 25 µM) | 1.05 ± 0.03 | 1.05 ± 0.1 |
